Screening data from PubChem BioAssay.
Peg3 prom inh-1: Peg3 promoter activity inhibition; HeLa PEG-Prom luciferase reporter, luminescence, overnight; inhibition, % at 20 µM; 1.7% of 360,000 active; AID 588405;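 active = inhibition of at least 50% at 20 µM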
Shn3 3UTR inh: inhibitors of Schnurri-3 3'UTR reporter in osteoblasts. Clone20 osteoblast Shn3 3'UTR firefly luciferase, 24 h. AID 588674. 0.52% of 360,000 active. inhibition, % at 12.5 µM;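 active = mean inhibition of at least 75% with every replicate also reaching 75%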;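 also: 0% = median of neutral control wells and 100% = pilot-screen positive control compound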
TWEAK Fn14 block: TWEAK-Fn14 signaling inhibition; inhibition, % at 10 µM; TWEAK-stimulated Fn14 reporter cells, luciferase luminescence, 8 h; AID 1159606; 2% of 360,000 active; in the data active = inhibition above about 50%
TROY NFkB inh: TROY signaling inhibition. Q293 LMP1-TROYcd NF-kB luciferase reporter, 4 h. inhibition, % at 10 µM. 0.98% of 360,000 active;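 active = compounds whose plate-normalised and pattern-corrected inhibition of the luciferase reporter signal at the single screening dose is 50% or more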
MITF TRPM1 inh: MITF TRPM1 promoter inhibition in SK-MEL-5 cells | SK-MEL-5 TRPM1 promoter luciferase, 24 h | inhibition, % at 12.5 µM | AID 488899 | 0.83% of 330,000 active;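 active = mean inhibition across replicates of 60% or more, whatever share of single replicates reaches that level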
EBV LMP1 NFkB: reduces LMP1-driven NF-kappaB luciferase signal. AID 504558. LMP1-induced NF-kappaB luciferase reporter cells, luminescence. inhibition, % at 12.5 µM. 0.69% of 350,000 active; in the data active = inhibition above about 41%;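 also: 0% = neutral control wells and 100% = reference inhibitor control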
Peg3 prom inh-2: Peg3 promoter inhibition confirmation; HeLa PEG-Prom luciferase reporter, luminescence, overnight; inhibition, % at 20 µM; 84% of 1,300 active; shares compounds with Peg3 prom inh-1;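 active = at 20 µM dose, 40% or more inhibition averaged across four replicates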
Starred values were filed as active, the others as inactive; / = no result shown; ! = repeats disagree. Hits are enriched below; roughly 4.1% of the tested compounds scored in any of these assays.

SMILES	Peg3 prom inh-1	Shn3 3UTR inh	TWEAK Fn14 block	TROY NFkB inh	MITF TRPM1 inh	EBV LMP1 NFkB	Peg3 prom inh-2
CC1CCCCC1NC(=O)COC(=O)CCC(=O)c1cccs1 (configuration not stated)	3.3	-14.0	4.8	-8.2	-20.2	1.8	/
CCNC(=S)N/N=C/c1ccc(C(=O)O)cc1	8.1	-7.0	5.2	-11.3	2.7	2.4	/
CCCNC(C)C(=O)Nc1c(C)csc1C(=O)OC (configuration not stated)	-8.2	-4.5	6.7	6.6	-0.2	-15.8	/
CCCCCC(=O)N(O)C1CC(=O)N(c2ccccc2)C1=O (configuration not stated)	37.0	4.3	-28.2	1.2	1.3	22.6	/
CC1(C(=O)Nc2cnc3ccccc3c2)CCN1C(=O)CCc1ccccc1 (configuration not stated)	-0.4	14.3	5.4	8.9	/	/	/
COc1ccccc1N1CCN(C(=O)c2sc3ncnc(N4CCN(c5ccccn5)CC4)c3c2C)CC1	84.4*	34.6	27.5	23.4	15.8	24.1	74.2*
Cn1c(=O)c(Oc2cc(Cl)cc(Cl)c2)nc2ccccc21	68.0*	-1.7	-13.0	-16.9	0.0	-7.7	35.9
CSc1cccc(NS(=O)(=O)c2ccc3c(c2)NC(=O)C(C)C(=O)N3)c1 (configuration not stated)	7.8	6.1	9.1	5.3	/	2.0	/
O=C(Nc1nc2cc3c(cc2s1)OCCO3)C1=COCCO1	97.1*	88.4*	103.9*	86.7*	91.4*	81.5*	82.5*
O=C(CN1CCC(n2nnc3cc(F)ccc32)CC1)NC1CC1	5.4	-7.7	1.5	1.8	8.7	3.4	/
O=C(CCSc1nc2ccccc2s1)N/N=C/c1c(O)ccc2ccccc12	53.8*	86.7*	13.8	19.8	41.4	-10.2	59.1*
CCOC(=O)C1CCCN(C(=O)c2cc(OC)ccc2Br)CC1 (configuration not stated)	3.8	4.6	8.4	-12.2	/	/	/
O=C(COc1ccc(Cl)cc1Cl)Nc1ccccn1	92.0*	70.8	107.8*	88.8*	80.2*	64.3*	87.3*
CC(=O)Nc1ccc(Nc2nc(C)c([N+](=O)[O-])c(Nc3ccccc3)n2)cc1	63.9*	49.0	66.6*	53.2*	42.8	31.5	56.1*
O=C(NC(=O)c1ccccc1)Nc1ccccn1	90.2*	60.6	94.8*	72.9*	81.3*	71.3*	76.8*
Cc1ccc(C(=O)CN2C(=O)c3ccccc3S2(=O)=O)cc1	80.5*	54.7	98.9*	82.9*	68.8*	74.4*	78.8*
Cc1cccc(N2CCN(c3ccc4cc(S(=O)(=O)N5CCCCC5)ccc4n3)CC2)c1C	5.0	8.3	-2.2	7.9	17.5	8.1	/
CCCN1C/C(=C/c2cccc([N+](=O)[O-])c2)C(=O)/C(=C/c2cccc([N+](=O)[O-])c2)C1	110.6*	17.7	7.4	1.9	100.2*	88.0*	70.6*
O=C1CN(C(=O)COC(=O)/C=C/c2ccc(S(=O)(=O)N3CCOCC3)cc2)c2ccccc2N1	-11.1	-7.4	-5.0	-1.4	3.1	-1.4	/
Clc1cccc(-c2nc(-c3ccccn3)no2)c1	62.1*	51.6	97.2*	69.8*	63.8*	51.0*	52.1*
CCOc1ccc(-n2cc(-c3ccccc3)c3c(N4CCOCC4)ncnc32)cc1	51.1*	79.1	21.3	18.1	10.6	14.8	60.2*
O=C(CCN1C(=O)/C(=C/c2ccc(F)cc2)SC1=S)N[C@@H](CO)Cc1ccccc1	78.6*	-28.0	9.1	-0.4	-6.3	-2.2	72.3*
CC(=O)c1c(C)[nH]c(C(=O)COC(=O)C2(C)CC2(Cl)Cl)c1C (configuration not stated)	-126.9	14.3	-23.2	-1.0	-51.6	2.7	/
O=c1c2ccccc2sc2ccc(C#CC3(O)CCCCC3)cc12	78.6*	88.7*	106.8*	92.4*	93.2*	81.2*	92.4*
CCOC(=O)Cc1csc(NC(=S)NC(=O)c2ccc(Cl)cc2)n1	51.4*	20.5	0.1	27.0	11.4	5.0	70.0*
SMILES	Peg3 prom inh-1	Shn3 3UTR inh	TWEAK Fn14 block	TROY NFkB inh	MITF TRPM1 inh	EBV LMP1 NFkB	Peg3 prom inh-2
Cc1cc(C(=O)CN2C(=O)c3ccccc3S2(=O)=O)c(C)n1-c1ccccc1	92.7*	61.3	94.3*	-0.4	81.2*	73.7*	93.3*
N#Cc1ccc(S(=O)(=O)N2CCN(CN3C(=O)CC4(CCCC4)C3=O)CC2)cc1	10.1	-6.4	1.4	-2.2	/	3.6	/
COC(=O)C1=C(CN2CCCc3ccccc32)NC(=O)NC1c1ccc(F)cc1 (configuration not stated)	81.3*	73.6	85.1*	63.7*	86.8*	37.5	66.6*
CCOc1cc(/C=C/C(=O)O)ccc1OCCO	8.2	5.1	21.9	16.7	-1.8	1.7	/
O=C(CCn1c2c(c3ccccc31)CCCC2)NNC(=O)c1cccc([N+](=O)[O-])c1	16.0	12.3	2.6	6.6	-3.0	9.9	/
COc1ccc(-c2nc(SCC(=O)N(CC(C)C)c3c(N)n(Cc4ccccc4)c(=O)[nH]c3=O)n[nH]2)cc1	-12.4	-11.1	7.5	4.0	6.1	-7.4	/
Cc1ccc(N2CC(C(=O)OCc3nnc(-c4ccccc4)o3)CC2=O)cc1 (configuration not stated)	-52.4	5.4	-5.7	-20.7	-11.2	-4.6	/
O=C(CCCN1C(=O)/C(=C/c2cccc(Br)c2)SC1=S)Nc1cccnc1	75.6*	-22.0	30.6	4.8	8.9	7.6	96.4*
COc1ccc(NC(=O)c2cc3c(CO)cnc(C)c3oc2=Nc2cccc(F)c2)c(OC)c1	58.8*	-12.3	-7.3	13.5	10.9	46.8*	16.9
C=CCn1c(SCC(=O)c2[nH]c(C)c(C(=O)OCC)c2C)nc2scc(-c3ccc(OC)c(OC)c3)c2c1=O	86.3*	79.7	-56.5	15.9	102.0*	-0.9	11.4
COc1ccc(CNCCC(c2ccc(OC(C)C)cc2)C(C)C)cc1OC (configuration not stated)	35.6	76.1	-2.0	13.8	50.0	-26.9	/
CC(C)CN(C(=O)COC(=O)/C=C/c1ccc(Cl)c(Cl)c1)c1c(N)n(Cc2ccccc2)c(=O)[nH]c1=O	88.7*	-10.5	18.5	-14.1	100.4*	10.1	43.8*
Nc1ncnc2c1ncn2[C@@H]1O[C@H](C(=O)N2CCN(Cc3ccccn3)CC2)[C@@H](O)[C@H]1O	26.8	-17.0	-5.9	2.3	/	/	/
Cc1cc(C(=O)c2ccc3ccccc3c2)c(C)o1	-25.5	-21.3	-18.7	-46.0	/	/	/
O=C(O)c1ccc(N/N=C/c2ccc(C(F)(F)F)cc2)cc1	66.0*	21.1	90.3*	28.6	67.9*	44.2*	51.9*
Cc1c(C)c2ccc(OCC(=O)Nc3ccccn3)c(C)c2oc1=O	93.4*	93.9*	102.8*	81.6*	86.5*	-6.3	84.4*
COc1ccccc1-c1cn[nH]c1-c1ccc(OCc2ccccc2)cc1O	35.1	8.1	2.5	19.9	2.7	5.5	/
CCN(CC)S(=O)(=O)c1cccc(C(=O)N/N=C(\C)c2ccc(O)cc2O)c1	52.4*	93.5*	-0.2	7.1	70.9*	-15.5	65.2*
COc1ccc(C(=O)n2c(C)c(CCO)c(=O)n2C)cc1	-15.4	11.0	22.9	21.4	17.1	-2.4	/
COc1ccc(-c2cc(NC=O)c3ncc(-c4cccc(C(F)(F)F)c4)n3c2)cc1OC	29.4	-28.0	11.8	-12.6	/	/	/
